From PubChem
Hits are enriched below; roughly 21% of the tested compounds scored in any of these assays.
CHX counter: Cycloheximide Counterscreen for Small Molecule Inhibitors of Shiga Toxin | 12% of 300,000 active | cell reporter, cycloheximide protein synthesis inhibition counterscreen | max response, %; in the data active = max response mostly above about 13%, no sharp cut-off; inactive = mostly below about 14%; note: read at 38.3 µM for the half of the compounds with a filed dose
Pf growth 48h: Primary qHTS for delayed death inhibitors of the malarial parasite plastid, 48 hour incubation. P. falciparum luciferase growth in erythrocytes, 48 h. Potency, µM (series often up to 28.7 µM), most hits filed as inhibitors. 5.9% of 310,000 active
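Erythrocytes infected with P. falciparum carrying an integrated firefly luciferase reporter (2% hematocrit, 0.1% parasitemia final) were exposed to compounds in RPMI 1640 with 0.5% Albumax at 37 C, 5% CO2. Growth inhibition was scored as reduced luminescence.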
Pf growth 96h: Primary qHTS for delayed death inhibitors of the malarial parasite plastid, 96 hour incubation | Potency, µM (titrated, usually from 28.7 µM), usual class: inhibitors | 6.9% of 320,000 active | P. falciparum luciferase reporter growth, 96 h
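P. falciparum expressing integrated firefly luciferase grown in erythrocytes (2% hematocrit, 0.05% parasitemia final) with compounds for 96 hours at 37 C, 5% CO2. Growth inhibition read as loss of luminescence after adding luciferase detection reagent.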
Shiga inhibitor: A qHTS for Small Molecule Inhibitors of Shiga Toxin | 9.2% of 290,000 active | inhibition, % at 38.7 µM | Vero cells, Shiga toxin protein synthesis inhibition reporter; in the data active = inhibition mostly above about 28%, no sharp cut-off; inactive = mostly below about 43%
HCV inh: qHTS Assay for Inhibitors of Hepatitis C Virus (HCV); Huh7.5.1 HCVcc-Cre infection, luciferase reporter, 44 h; Potency, µM (highest dose often 41.8 µM), usual class: inhibitors; 3.4% of 340,000 active; AID 651820, 2012
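Reporter virus HCVcc-Cre (~0.5 moi) infects cells exposed to compound; seeding density 1,000 cells/well with 4 h settling beforehand. Luminescence, 15 sec read, taken 44 h post-infection following a 15 min RT substrate incubation.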
AMA1-RON2 inh: qHTS for Inhibitors of AMA1-RON; Towards Development of Antimalarial Drug Lead: Primary Screen. Plasmodium falciparum AMA1 (3D7) - RON2 peptide interaction. AlphaScreen AMA1-biotinylated RON2 peptide binding. Potency, µM (doses to about 58.2 µM), actives largely listed as inhibitors. 0.2% of 360,000 active. AID 720542, 2013; note: nearly all actives have a fitted effect of over 45% in size
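AMA1 (3D7) with his tag at 25 nM final met compounds first, then biotinylated RON2 peptide at 25 nM; detection used donor plus acceptor beads, 10 µg/mL apiece, read by AlphaScreen after 30 min at room temperature.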
Numbers stand for hits; n = inactive; u = inconclusive; x = no result shown. Unless noted, calls come from the whole dose curve; as a rule, active = well fitted curve in the direction sought with a large enough effect; inconclusive = small, poorly fitted or top-dose-only effect, or another doubt; inactive = no such curve, though single readings can be large; an effect the other way counts as inactive or inconclusive.

SMILES	CHX counter	Pf growth 48h	Pf growth 96h	Shiga inhibitor	HCV inh	AMA1-RON2 inh
Cc1cc(N2CCOCC2)nc2ccc(NC(=S)NCCN(C)C)cc12	n	n	n	n	u	n
CC1(C(=O)NS(=O)(=O)c2ccccc2)CCN1C(=O)CCc1ccc(Cl)cc1Cl (centres undefined)	x	x	x	x	x	n
Cc1ccc(C2OCC(C)([N+](=O)[O-])CO2)cc1 (centres undefined)	x	x	x	x	n	n
CCc1cccc2c(C(=O)CN3C(=O)N(C)C4(CCCCC4)C3=O)c[nH]c12	x	u	n	x	7.1µM	n
COCCn1c(N)c(C#N)c2nc3ccccc3nc21	n	n	x	n	n	n
COc1cccc(NC(=O)CN(c2cccc(OC)c2)S(C)(=O)=O)c1	n	n	n	n	n	n
Cc1nc2nc(-c3ccccc3)cn2nc1C	28	n	n	85	n	n
O=C(Nc1ccon1)Nc1cccc(Cl)c1Cl	9.6	n	n	n	n	n
CCOc1ccc(Nc2nc(N)c([N+](=O)[O-])c(NCc3ccccc3)n2)cc1	18.9	5.22µM	u	n	n	n
CC(Cc1cccs1)NC(=O)Nc1ccc(Cl)c(Cl)c1 (centres undefined)	45	x	u	59	u	n
O=C(Nc1ccc(N2CCOCC2)cc1)c1csc(COCCO)n1	x	x	x	x	x	n
COc1ccccc1NC(=O)CN1CCN(C2c3ccccc3-c3ccccc32)CC1	n	13.1µM	n	n	n	n
CCc1ccc(CN2CCCC(C(=O)Nc3ccc(-c4cscn4)cc3)C2)o1 (centres undefined)	n	u	n	n	n	n
COCCCn1c(-c2ccc(OC)cc2)cc(C(=O)NC2CCCCCCC2)c1C	n	13µM	15µM	n	u	n
COc1cccc(NC(=O)CN2C(=O)c3cccnc3Oc3ccc(Cl)cc32)c1	n	13µM	n	n	u	n
Cc1cc(C)nc(N2CCCC(C(=O)NNC(=O)c3ccncc3)C2)n1 (centres undefined)	n	n	n	n	n	n
CCCCN(C(=O)c1[nH]c(C)c(C(=O)OCC)c1C)c1c(N)n(CCCC)c(=O)[nH]c1=O	x	n	n	x	n	n
CCOC(=O)c1c(C)[nH]c(C(=O)N2CCCC(C(=O)c3ccccc3OC)C2)c1C (centres undefined)	12	u	n	n	n	n
O=C(c1ccc(N2CCN(C(=O)c3cccc(F)c3)CC2)cc1)c1cccc(F)c1	n	13µM	u	n	u	n
COc1cccc(-n2nnc3c(=O)n(CC(=O)OCc4ccccc4)cnc32)c1	n	n	0.17µM	n	n	n
CCCCCCCCN1C(=O)[C@H](CC(=O)N2CCCC2)C[C@@]2(C(=O)OC)CCCCC=C12	x	x	x	x	x	n
Cc1ccccc1-n1c(O)c(/C=N/NC(=O)c2ccccc2O)c(=O)[nH]c1=S	46	n	n	76	n	n
O=C(CCCn1c(SCC(=O)NCC2CCCO2)nc2ccccc2c1=O)NCc1ccccc1 (centres undefined)	n	x	9.3µM	n	n	u
O=C(COc1ccccc1[N+](=O)[O-])N1CCN(c2ccccn2)CC1	x	n	n	x	n	n
CCc1nc(C(N)=O)c2[nH]c(=O)n(-c3ccc(OC)cc3OC)c2n1	n	n	n	n	n	n
SMILES	CHX counter	Pf growth 48h	Pf growth 96h	Shiga inhibitor	HCV inh	AMA1-RON2 inh
CC1Cc2ccccc2N1c1ncnc2c1nnn2Cc1ccccc1 (centres undefined)	n	n	n	n	11µM	n
Nc1nc(N)c(Br)c(Nc2ccc(Cl)c(Cl)c2)n1	x	x	x	x	n	n
CCOc1ccc(C2=Nc3ccc(Br)cc3C(c3ccc(N4CCOCC4)cc3)=NN2)cc1	44	10µM	u	56	n	n
COc1cc(O)cc2cc3c(c(O)c12)C(=O)CC(C)(O)O3 (centres undefined)	35.0	u	n	37.4	u	u
CCCOc1ccc(C(=O)CCC(=O)OCC(=O)N2CCN(S(=O)(=O)c3ccc(C)cc3C)CC2)cc1	x	x	x	x	n	n
COc1cc(-c2nnc(SCC(=O)N3CCOCC3)o2)cc(OC)c1OC	n	n	u	n	n	n
